Measurements: PubChem BioAssay (NCI)
The panel holds about 83,000 compounds, 20% with a hit somewhere; the sample as a whole holds those more often.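 The endpoint reported here, percent growth, reads 100 for growth as untreated, 0 for no net growth and -100 for all cells dead.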 A number with no mark means an inactive call. Calls of active or inactive are those of the source.

tested on: NCI-H322M lung; assay: NCI-60 one-dose screen, 48 h (100 = growth as untreated, 0 = no growth, -100 = all killed); conditions: 10 µM unless noted
Procedure: Growth inhibition of the NCI-H322M human Non-Small Cell Lung tumor cell line is measured as a screen for anti-cancer activity. Cells are grown in 96 well plates and exposed to the test compound for 48 hours. Compounds are tested at a single concentration, which is 10^-5 M for most compounds. The reported endpoint is percent growth (GI% or GIPRCNT), where numbers from 0 - 100% represent growth inhibition, and numbers from -100% - 0 represent cell death. For example, a value of 40 represents 60% growth inhibition. A value of 0 means no net growth occurred over the course of the experiment. A value of -40 indicates 40% of cells at the beginning of the experiment died by the end of the experiment. A value of -100 means all cells are dead at the end of the experiment.
NCI-60 Human Tumor Cell Lines Screen was performed using the standard one-dose NCI protocol, which is described in more detail at https://dtp.cancer.gov/discovery_development/nci-60/default.htm.
Compounds with GIPRCNT values below 10 were considered active. Activity score was based on GIPRCNT using the following formula: […]
Score is 0 for GIPRCNT values of 100 or above, 50 for GIPRCNT values of 0, and 100 for GIPRCNT values of -100.

SMILES | growth
COc1cc2nc(N3CCC[C@H](NC4=CC(=O)c5ccccc5C4=O)C3)nc(N)c2cc1OC | -72.2% (active)
O=[N+]([O-])c1ccc2nc(N/N=C/c3ccc(O)cc3)sc2c1 | 58.8%
CCCCCCCC/C=C\CCCCCCCCOc1cccc(CC(=O)NCC[N+]2(C)CCCC2)c1 | 99.5%
CC(=O)N(CC(O)CO)c1c(I)c(C(=O)NCCO)c(I)c(C(=O)NCC(O)CO)c1I (stereo not given) | 93%
COc1cccc(Nc2nc(NCCO)c3ccccc3n2)c1 | 86.4%
Cc1nc2cc(Nc3nc(NCCN)nc(Nc4ccc(F)cc4)n3)ccc2n1Cc1ccccc1 | 99.7%
COc1cc(-c2nc(SC(C)C)nc(Nc3ccccc3C)c2C#N)cc(OC)c1OC | 106%
Cc1ccc(S(=O)(=O)N(c2ccc(Cl)cc2)c2ccc(Br)cc2C(=O)O)cc1 | 114%
Clc1ccccc1Nc1ccc2nnc(-c3ccncc3)n2n1 | 102%
COC(=O)C1C2CC3c4[nH]c5cc(OC)ccc5c4CCN3CC2CC(OC2CCCCO2)C1OC (stereo not given) | 102%
CCSc1nnc2c3cc(Br)ccc3n(C)c2n1 | 101%
CCCCCCCC/C=C\CCCCCCCCOc1cccc(CC(=O)NCC[N+]2(C)CCOCC2)c1 | 101%
COc1ccc(-c2csc3c2-n2cccc2C3=O)cc1O | 17.5%
COc1ccc(/C=C2\SC(=O)N(CN3CCN(c4cc5c(cc4F)c(=O)c(C(=O)O)cn5C4CC4)CC3)C2=O)cc1 | 112%
CCCN1CCN(c2ccc3nc(-c4ccc5nc(-c6ccc(C(F)(F)F)cc6)[nH]c5c4)[nH]c3c2)CC1 | -95.7% (active)
O=C(COc1cccc(/C=C2\COc3ccccc3C2=O)c1)c1ccccc1 | 95.3%
O=c1oc2ccccc2cc1-c1csc(N=Nc2c(O)[nH]c3ccc(Cl)cc23)n1 | 105%
O=C1OCC2=C1C(c1ccc3c(c1)OCO3)CC(=O)N2c1cccc(Cl)c1 (stereo not given) | 94.1%
O=C(C[Si](CC(=O)c1cccc(C(F)(F)F)c1)CC(=O)c1cccc(C(F)(F)F)c1)c1cccc(C(F)(F)F)c1 | 74.5%
COc1cc(-c2nc(Nc3nc4ccccc4[nH]3)nc(N)c2C#N)cc(OC)c1OC | 83.2%

SMILES | growth
O=c1[nH]c(-c2ccccn2)nc2sc3c(c12)CCCCCC3 | 46.8%
O=C1CC(c2ccsc2)c2snc(-c3ccc(Cl)cc3)c2N1 (stereo not given) | 55.7%
O=[N+]([O-])c1ccc(O)c2ncccc12 | 31.6%
COc1ccc(/C=C2\CN(Cc3cn(CCCNc4ccnc5cc(Cl)ccc45)nn3)C/C(=C\c3ccc(OC)c(OC)c3)C2=O)cc1OC | 22.7%
Oc1cccc(Nc2nc(-c3ccccn3)cs2)c1 | 94.6%
COc1ccc(Nc2[nH]n(C3=Nc4ccccc4Sc4ccccc43)c(=O)c2C#N)cc1 | 89.1%
CCOC(=O)c1cn2c3c(cc(F)cc3c1=O)C(CC)c1ccccc1C2 (stereo not given) | 87.1%
COCCOC1=C(Cl)C(=O)c2ccccc2C1=O | 95.6%
CCN1CCN(c2ccc(Nc3ncc4ccc5ncn(C(C)C)c5c4n3)nc2)CC1 | 1.51% (active)
CN1CCc2cccc3c2C1Cc1ccc(O)c(O)c1-3 (stereo not given) | 109%
COc1cc2cc(Oc3ccc(NC(=O)Nc4ccc(Cl)c(C(F)(F)F)c4)cc3)c(C)nc2cc1OCCN1CCCCC1 | 8.09% (active)
c1ccc2cc(Cn3c(-c4ccc5ccccc5c4)[n+](Cc4ccc5ccccc5c4)c4ccccc43)ccc2c1 | -7.14% (active)
CCCCC1COc2cccc3c(SCC(=O)N(C)c4cccc5ccccc45)cc[n+]1c23 (stereo not given) | 110%
O=C1c2ccccc2C(=O)c2c(Nc3ccc(CCO)cc3)ccc(O)c21 | 68.5%
NC(=O)c1cc(I)ccc1NC(=O)COc1ccccc1 | 48.3%
CS(=O)(=O)Nc1cccc(C(=O)NCc2ccc(N3CCOCC3)cc2)c1 | 112%
COc1cc(OCc2cccc(-c3ccc(C(O)c4nccs4)cc3)c2C)cc(OC)c1C=O (stereo not given) | 92.1%
COc1cc(C2=NN(c3ccc(S(N)(=O)=O)cc3)C(c3ccc(Cl)cc3)C2)cc(OC)c1OC (stereo not given) | 66.9%
CCCOC(=O)c1ccc2c(c1)[N+](=O)C(C(=O)c1ccccc1)=C(C(F)(F)F)[N+]2=O | -91.7% (active)
CN(C)c1ccc(/C=C(\C#N)c2cc3ccccc3n2C)cc1 | 49.7%
